A number with no mark means an inactive call. The source holds several records for some structures; these can differ, active in one and inactive in another. Activity calls are given as the source filed them. Calls come from the whole dose curve. Residues, ends and D or L forms follow the SMILES beside them. *: point of attachment. Cbz = O=C(OCc1ccccc1)*
assay: qHTS drug screen for cell cycle checkpoint inhibitors in PARPi-resistant BRCA-mutant ovarian cancer cell lines. (AID 1963452); conditions: PEO1/OlaR viability, CellTiter-Glo luminescence, 96 h
Procedure, shortened: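 PEO1, PEO4 and PEO1/OlaR ovarian cancer cells, 600 per well, exposed 96 h at 37C to a dilution series. Viability read by CellTiter-Glo luminescence, normalized to DMSO and empty wells; activity summarized as Z-AUC.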
Potency is the fitted concentration of half-maximal effect.

Q: For `Cn1cc(-c2cnn3c(N)c(Br)c([C@H]4CCCNC4)nc23)cn1`, which Potency is on record?
A: 3470 nM (active)

Q: Which Potency does the source give for `COc1cccc2c1C(=O)c1c(O)c3c(c(O)c1C2=O)C[C@@](O)(C(=O)CO)C[C@@H]3O[C@H]1C[C@H](N)[C@H](OC2CCCCO2)[C@H](C)O1` (stereo partly drawn) here?
A: 245 nM (active)

Q: For `COc1cccc2c1C(=O)c1c(O)c3c(c(O)c1C2=O)C[C@@](O)(C(=O)CO)C[C@@H]3O[C@H]1C[C@H](N)[C@@H](O)[C@H](C)O1`, which Potency is on record?
A: 219 nM (active)

same assay, conditions: PEO1/OlaR viability, CellTiter-Glo luminescence, 96 h; active compounds read low

Q: With `CC(C)n1cnc2c(NCCc3ccc(O)cc3)nc(-c3csc4ccccc34)nc21` as the molecule, how does the Z-AUC read?
A: 0.419

Q: For `CCc1c(O)cc(O)c(C(=O)c2ccc(OCCN3CCOCC3)c(OC)c2)c1CC(=O)N(CCOC)CCOC`, which Z-AUC is on record?
A: -0.361

Q: With `Cn1cc(-c2cnn3c(N)c(Br)c([C@H]4CCCNC4)nc23)cn1` as the molecule, how does the Z-AUC read?
A: -0.529

Q: For `Cn1cnc(=N)c2[nH]cnc21`, which Z-AUC is on record?
A: 1.05

Q: With `CC(C)C[C@@H](C=O)NC(=O)[C@H](CC(C)C)NC(=O)[C@H](CC(C)C)NC(=O)OCc1ccccc1` (Cbz-Leu-Leu-Leu-aldehyde) as the molecule, how does the Z-AUC read?
A: -0.0586

Q: For `c1ccc2c(Oc3nc(Nc4ccc(N5CCOCC5)cc4)c4ncn(C5CCCCC5)c4n3)cccc2c1`, which Z-AUC is on record?
A: 1.71

Q: For `CN(C)c1ccc(C(=O)NCCCCCCC(=O)NO)cc1`, which Z-AUC is on record?
A: -1.48

Q: Which Z-AUC does the source give for `CN(C)CCN1C(=O)c2cccc3cc(N)cc(c23)C1=O` here?
A: -0.488

Q: Which Z-AUC does the source give for `O=[N+]([O-])c1cn2c(n1)OC[C@@H](OCc1ccc(OC(F)(F)F)cc1)C2` here?
A: 0.733

Q: Which Z-AUC does the source give for `CN(C)CC(=O)N1CCC(c2ccc(NC(=O)c3ncc(C#N)[nH]3)c(C3=CCCCC3)c2)CC1` here?
A: -1.11

Q: For `COc1cc(C[C@@H](CO)[C@H](CO)Cc2ccc(O)c(OC)c2)ccc1O`, which Z-AUC is on record?
A: 0.833

Q: With `c1cc(CN2CCCNCCNCCCNCC2)ccc1CN1CCCNCCNCCCNCC1` as the molecule, how does the Z-AUC read?
A: 0.916

Q: With `Cn1cnc2c(F)c(Nc3ccc(Br)cc3F)c(C(=O)NOCCO)cc21` as the molecule, how does the Z-AUC read?
A: -0.612

Q: Which Z-AUC does the source give for `O=C(CCCCCCC(=O)Nc1cccnc1)NO` here?
A: 0.519

Q: Which Z-AUC does the source give for `CC(N[C@H]1CCCC[C@H]1NC(=O)c1ccc(Cl)cc1)c1cccc2ccccc12` (stereo partly drawn) here?
A: 0.148

Q: Which Z-AUC does the source give for `COc1cccc2c1C(=O)c1c(O)c3c(c(O)c1C2=O)C[C@@](O)(C(=O)CO)C[C@@H]3O[C@H]1C[C@H](N)[C@H](OC2CCCCO2)[C@H](C)O1` (stereo partly drawn) here?
A: 0.402

Q: With `c1ccc(CNc2nc(NCc3ccccc3)c3ccccc3n2)cc1` as the molecule, how does the Z-AUC read?
A: 0.198

Q: For `CCOc1cc2c(c(F)c1OCC)C(=N)N(CC(=O)c1cc(N3CCOCC3)c(OC)c(C(C)(C)C)c1)C2`, which Z-AUC is on record?
A: -0.189

Q: Which Z-AUC does the source give for `CCCc1nc(C(C)(C)O)c(C(=O)O)n1Cc1ccc(-c2ccccc2-c2nn[nH]n2)cc1` here?
A: 0.227

Q: Which Z-AUC does the source give for `CCOC(=O)[C@@H](N)Cc1ccc(-c2cc(O[C@H](c3ccc(Cl)cc3-n3ccc(C)n3)C(F)(F)F)nc(N)n2)cc1` here?
A: -0.389

Q: For `COC(=O)C1C2CC3c4[nH]c5cc(OC)ccc5c4CCN3CC2CC(OC(=O)c2cc(OC)c(OC)c(OC)c2)C1OC` (stereo not drawn), which Z-AUC is on record?
A: 1.42

Q: With `N#Cc1cc(NC(=O)Nc2nnc(-c3ccncc3)s2)ccc1-c1cn[nH]c1` as the molecule, how does the Z-AUC read?
A: -0.0161

Q: Which Z-AUC does the source give for `CC(C)NC[C@@H](C(=O)N1CCN(c2ncnc3c2[C@H](C)C[C@H]3O)CC1)c1ccc(Cl)cc1` here?
A: 1.25

Q: Which Z-AUC does the source give for `FC(F)c1nc2ccccc2n1-c1nc(N2CCOCC2)nc(N2CCOCC2)n1` here?
A: -1.24

Q: Which Z-AUC does the source give for `O=c1c(O)c(-c2ccc(O)c(O)c2)oc2cc(O)ccc12` here?
A: 0.12

Q: With `C[C@H]1[C@@H](OC(=O)CCC(=O)O)O[C@@H]2O[C@@]3(C)CC[C@@H]4[C@H](C)CC[C@@H]1[C@@]24OO3` as the molecule, how does the Z-AUC read?
A: -0.162

Q: Which Z-AUC does the source give for `c1coc(CNc2ncnc3nc[nH]c23)c1` here?
A: 0.877

Q: For `COc1cc(C)c(Sc2cnc(NC(=O)c3ccc(CNC(C)C(C)(C)C)cc3)s2)cc1C(=O)N1CCN(C(C)=O)CC1` (stereo not drawn), which Z-AUC is on record?
A: -0.0176

Q: Which Z-AUC does the source give for `C=Cc1c(C)c2cc3nc(cc4[nH]c(cc5nc(cc1[nH]2)C(C)=C5CCC(=O)O)c(CCC(=O)OC)c4C)[C@@]1(C)C3=CC=C(C(=O)OC)[C@H]1C(=O)OC` here?
A: 0.838

Q: Which Z-AUC does the source give for `CCOC(=O)C=C[C@H](C[C@@H]1CCNC1=O)NC(=O)[C@@H](CC(=O)[C@@H](NC(=O)c1cc(C)on1)C(C)C)Cc1ccc(F)cc1` here?
A: -0.315

Source: PubChem BioAssay (NCATS)
